# Article PMC4336329 (PLoS ONE, 2015)
# In all, about 310,000 compounds went through this assay and about 14,000 (4.5%) showed an effect of 50% or more. The effect is printed as a negative number. The entries come from a sample that favours strong results as a whole.
# Target: human ether-à-go-go-related gene (hERG) potassium channel (human, UniProt Q12809)
# Assay: primary screen, population patch clamp on CHO cells stably expressing hERG; higher = less effect of the substance
# 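Also: peak tail current of the secondary pulse compared with the same well before compound.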
# Chain of human ether-à-go-go-related gene (hERG) potassium channel (Q12809 whole entry, looked up): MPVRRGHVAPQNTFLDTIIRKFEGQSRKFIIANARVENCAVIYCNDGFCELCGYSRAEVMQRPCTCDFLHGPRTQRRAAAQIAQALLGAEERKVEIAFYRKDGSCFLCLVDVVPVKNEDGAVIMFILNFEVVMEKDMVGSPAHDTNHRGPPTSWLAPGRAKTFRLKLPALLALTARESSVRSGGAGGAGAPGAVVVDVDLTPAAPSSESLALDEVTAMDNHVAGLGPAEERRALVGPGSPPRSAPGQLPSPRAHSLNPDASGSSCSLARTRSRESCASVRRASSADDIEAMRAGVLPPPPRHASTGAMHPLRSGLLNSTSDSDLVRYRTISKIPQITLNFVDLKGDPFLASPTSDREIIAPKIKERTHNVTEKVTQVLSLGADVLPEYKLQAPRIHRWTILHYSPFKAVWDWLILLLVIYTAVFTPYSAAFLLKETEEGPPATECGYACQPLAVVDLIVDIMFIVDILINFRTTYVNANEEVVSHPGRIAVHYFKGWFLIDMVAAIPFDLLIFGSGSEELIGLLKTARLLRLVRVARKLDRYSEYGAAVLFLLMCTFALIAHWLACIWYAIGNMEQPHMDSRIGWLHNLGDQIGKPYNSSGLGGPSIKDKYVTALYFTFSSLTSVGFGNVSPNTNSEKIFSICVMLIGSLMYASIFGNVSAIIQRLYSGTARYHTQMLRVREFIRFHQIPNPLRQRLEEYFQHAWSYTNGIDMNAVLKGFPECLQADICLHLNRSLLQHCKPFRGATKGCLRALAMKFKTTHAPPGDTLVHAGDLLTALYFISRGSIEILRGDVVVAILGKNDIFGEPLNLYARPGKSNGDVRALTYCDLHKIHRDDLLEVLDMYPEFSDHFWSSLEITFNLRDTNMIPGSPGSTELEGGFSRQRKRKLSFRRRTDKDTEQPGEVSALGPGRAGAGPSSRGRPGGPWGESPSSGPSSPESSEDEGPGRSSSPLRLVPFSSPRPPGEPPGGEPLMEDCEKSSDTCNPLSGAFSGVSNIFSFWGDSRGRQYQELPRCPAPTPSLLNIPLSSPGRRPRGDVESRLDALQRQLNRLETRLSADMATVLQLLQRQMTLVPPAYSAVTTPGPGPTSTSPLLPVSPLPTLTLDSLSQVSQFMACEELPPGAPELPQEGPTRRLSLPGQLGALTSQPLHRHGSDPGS
row,SMILES,"hERG current change (%, negative = inhibition) at 10uM"
1,O=C(COc1ccccc1)N1CCN(C(=O)c2ccco2)CC1,-8.03%
2,Cc1ccc(S(=O)(=O)N2c3ccccc3OCC2C(C)(C)C)cc1 (stereo not drawn),4.08%
3,O=C(O)c1cc(S(=O)(=O)NC2CCCc3ccccc32)ccc1O (stereo not drawn),13.5%
4,COC(=O)/C(C#N)=C/c1c(Oc2cccc(C)c2C)nc2ccccn2c1=O,-12.6%
5,O=C(N/N=C/c1ccccc1O)C1CC(=O)N(c2ccc(Cl)cc2)C1 (stereo not drawn),8.21%
6,CN(C)CCN(CC1CCCN(Cc2ccccc2F)C1)C(=O)c1ccc(Cl)cc1 (stereo not drawn),-14%
7,c1nc(NCC2(N3CCOCC3)CCCCC2)c2ccsc2n1,-73.3%
8,Cn1ncc2c(NCc3ccccc3)ncnc21,-11%
9,COc1cc(/C=N\NC(=O)c2ccc(Cn3cc(Br)c([N+](=O)[O-])n3)o2)cc(OC)c1O,-11.9%
10,COc1ccc(S(=O)(=O)NCC2CCCN(C(=O)CCSC)C2)cc1 (stereo not drawn),18%
11,COc1ccc(S(=O)(=O)N2CCC(NC(=O)c3cccnc3)CC2)cc1,-64.7%
12,Cc1ccc(S(=O)(=O)N2CCC(C(=O)N3CCC[C@H]3C(=O)NCC(C)C)CC2)cc1,13.8%
13,Cc1nn(Cc2cccc(F)c2)c(C)c1NC(=O)c1c([N+](=O)[O-])c(C)nn1C,-9.72%
14,CC1(c2nnc(-c3ccncc3)o2)CC(c2c(Cl)cccc2Cl)=NO1 (stereo not drawn),-69.8%
15,O=C1CC(c2ccccc2)Cc2nc(N3CCc4ccccc4C3)ncc21 (stereo not drawn),-2.75%
16,Cc1ccc(OCCCCn2ccnc2)c([N+](=O)[O-])c1,-51.5%
17,Cc1cccc(NC(=O)c2cc3c(=O)n4ccccc4nc3s2)c1,10.8%
18,COc1ccc(OC)c(N(CC(=O)NCCSCc2ccco2)S(=O)(=O)c2ccc(OC)c(OC)c2)c1,-22.6%
19,CCSc1nn2c(=O)c3ccccc3nc2s1,-13.2%
20,c1ccc2c(c1)[nH]c1c(N3CCSCC3)ncnc12,-4.82%
21,O=C(c1cccc(F)c1)N1CCN(S(=O)(=O)c2ccccc2)CC1,0.349%
22,O=C(Nc1ccc(S(=O)(=O)C(F)F)cc1)c1ccc2c(=O)n3c(nc2c1)CCC3,24.1%

row,SMILES,"hERG current change (%, negative = inhibition) at 10uM"
1,COc1cc2c(cc1OC)CN(Cc1cc(=O)oc3cc(C)c(C)cc13)CC2,-37.6%
2,Cc1cc(NC(=S)N(CCCN2CCN(C)CC2)Cc2ccco2)ccc1Cl,-68.2%
3,N#CC[C@H](Cc1ccccc1)N1CCN(CCc2ccccc2)CCC1=O,16.5%
4,CC(=O)c1nn(-c2ccccc2)cc1C(=O)c1ccc(C)cc1,3.72%
5,CCc1nnc(NC(=O)CSc2nc3[nH]c(=O)cc(O)c3s2)s1,-0.838%
6,CCOC(=O)CNC(=O)C(=O)c1c(O)[nH]c2ccccc12,9.92%
7,COc1ccccc1-n1ccnc(SCC(=O)NCc2ccccc2Cl)c1=O,8.39%
8,Cc1cc(OCC(=O)NCc2ccccn2)c2c(C)cc(=O)oc2c1,-7.15%
9,NC(=O)CC(NC(=O)c1cccc(Br)c1)c1ccc(N2CCN(c3ccc(F)cc3)CC2)c([N+](=O)[O-])c1 (stereo not drawn),-2.08%
10,O=C(NC(=S)Nc1ccccc1N1CCOCC1)c1ccco1,9.73%
11,O=C(N1CCOCCOc2ccccc2OCCOCC1)C(F)(F)F,6.2%
12,CCOC(=O)c1ccc(NCc2cccnc2)cc1,0.518%
13,O=C(Cn1[nH]c(=O)c2ccccc2c1=O)N1CC=C(c2ccccc2)CC1,-4.76%
14,Cc1cc(C)nc(NC(=O)c2ccc([N+](=O)[O-])c(C)c2)n1,7.43%
15,COc1ccc(C2C(C(=O)OCC3CCCO3)=C(C)NC3=C2C(=O)CC(c2ccco2)C3)cc1O (stereo not drawn),5.72%
16,COc1ccc(C(=S)N2CCN(C)CC2)cc1Br,-9.51%
17,O=C(CNC(=O)c1ccccc1F)OCc1csc(-c2ccccc2)n1,14.6%
18,Cc1ccc(S(=O)(=O)NC(CCc2ccccc2)CC(=O)C(C)(C)C)cc1 (stereo not drawn),-0.463%
19,CC(C1CC2CCC1C2)N1CC(O)=C(c2nc3ccccc3[nH]2)C1=N (stereo not drawn),-17.9%
20,CC(=O)N1N=C(C)CC1c1ccc(OCc2ccccc2)cc1 (stereo not drawn),-15.5%
21,O=C(O)c1ccc[nH]c1=S,10.3%
22,COCCNC(=O)c1ccc2c(=O)n(Cc3ccco3)c(SCC(=O)NC3CCCCC3)nc2c1,-47.1%

row,SMILES,"hERG current change (%, negative = inhibition) at 10uM"
1,COc1ccc(-c2csc(NC(=O)c3ccc(C(C)(C)C)cc3)c2C(=O)O)cc1,24.9%
2,CCCCNCCOCCOc1ccc(Cl)cc1Br.O=C(O)C(=O)O,-57.9%
3,CCn1cc(C(=O)NCCCN2CCN(C)CC2)c(=O)c2cc(S(=O)(=O)N3CCc4ccccc4C3)ccc21,-20.4%
4,COc1cccc(C(=O)NCCS(=O)(=O)NCc2cccnc2)c1,8.66%
5,O=C(CCn1nnc2ccccc21)N1CCC(O)(c2cccc(F)c2)CC1,4.12%
6,CCOC(=O)c1c(C)[nH]c(C(=O)N2CCCC(C(=O)c3cccc(OC)c3)C2)c1C (stereo not drawn),-8.55%
7,COc1ccc2[nH]c(CN3CCN(CCC(C)C)C(CCO)C3)c(C)c2c1 (stereo not drawn),23.5%
8,CC(C)C[C@@H](CSc1ccc(Br)cc1)N1CCN(CC(C)C)CCC1=O,-68.6%
9,COC(=O)[C@@]1(Cc2ccc(OC)cc2)[C@H]2c3cc(C(=O)N(C)C)n(CCSCCO)c3C[C@H]2CN1C(=O)c1ccccc1,-18.4%
10,COc1ccc(Cl)cc1NC(=O)CN(C)C(=O)C1CC(=O)N(Cc2ccc(C)cc2)C1 (stereo not drawn),-50%
11,C=CCn1c(=O)c(C(=O)NCc2ccccc2)c(O)c2ccccc21,15.4%
12,CCOC(=O)N1CCN(C(=O)c2ccc(S(=O)(=O)NCc3ccco3)cc2)CC1,-2%
13,O=C1CSC(c2ccccc2[N+](=O)[O-])N1CCc1ccccc1 (stereo not drawn),-41%
14,COc1ccc(NC(=O)N2CCC(n3nnc4cc(C)ccc43)CC2)cc1,-11.3%
15,CCCOP(=O)(c1ccc(N(C)C)cc1)C(O)c1ccc(N(C)C)cc1 (stereo not drawn),12.8%
16,COc1ccccc1C(=O)Nc1ccnn1C1CCN(Cc2cnn(C)c2)CC1,-55.6%
17,c1coc(CN=C2NC(=NCc3ccco3)c3ccccc32)c1,-66.4%
18,Cc1ccc2c(c1)nnn2C1CCN(C(=O)NCc2ccccc2)CC1,-76.7%
19,O=C(N/N=C/c1cccc([N+](=O)[O-])c1)C1CC(=O)N(c2ccc(F)cc2)C1 (stereo not drawn),-65.8%
20,CCn1cc(/C=C(\NC(=O)c2cc(OC)c(OC)c(OC)c2)C(=O)NCCN2CCOCC2)c2ccccc21,10.8%
21,Cc1ccc(S(=O)(=O)CCC(=O)Nc2ccc3nc(C)sc3c2)cc1,3.75%
22,COc1ccc(S(=O)(=O)N2CCOCC2)cc1NC(=O)c1cccc2c(=O)c(C)c(-c3ccccc3)oc12,-32.9%

row,SMILES,"hERG current change (%, negative = inhibition) at 10uM"
1,Br.Cn1c(=N)n(CC(=O)c2ccc(Br)cc2)c2ccccc21,-41%
2,CCc1ccc(NC(=O)CN(c2cc(C)cc(C)c2)S(=O)(=O)c2c(C)[nH]c(=O)[nH]c2=O)cc1,-33.7%
3,CC1CCN(c2nc3c(=O)[nH]c(N)nc3n2[C@@H]2O[C@H](CO)[C@@H](O)[C@H]2O)CC1,13.6%
4,O=C(NCCCN1CCCC1=O)Nc1ccc(F)c(Cl)c1,-1.92%
5,CCOc1ccc(C(C)NC(=O)c2ccccc2OCc2c(C)noc2C)cc1OCC (stereo not drawn),-23.8%
6,CC(C)(C)NC(=O)C(=O)NNC(=O)COc1ccc(Br)cc1,5.23%
7,CC(C)Oc1ccc(C(=O)OCC(=O)N2CCCc3ccccc32)cc1,6.85%
8,CN1CCN(C(=O)c2ccc3c(c2)N(Cc2ccccc2F)C(=O)c2ccccc2S3=O)CC1 (stereo not drawn),5.05%
9,COc1ccc(C(CC(=O)O)NC(=O)COc2cc(C)ccc2C)cc1OC (stereo not drawn),21.2%
10,O=C(Nn1c(-c2ccccc2)nc2ccccc2c1=O)c1ccc([N+](=O)[O-])cc1,-15.4%
11,CN(CC(=O)OCC(=O)Nc1ccccc1)S(=O)(=O)c1ccc(Cl)cc1,-19.9%
12,CCc1ccc(CN(C)CCc2ccccn2)cc1,-62.6%
13,CC1Cc2ccccc2N1C(=O)CSc1nnc(N)s1 (stereo not drawn),13%
14,O=C(O)CCC(=O)N1CCC(n2nnc3cc(C(F)(F)F)ccc32)CC1,10.5%
15,O=C(CCn1nnc2ccccc21)Nc1nnc(-c2ccccc2F)s1,3.13%
16,CSCCC(NC(=O)COc1ccccc1)C(=O)N(C)Cc1cccc(F)c1 (stereo not drawn),-37.9%
17,CCn1c(SCC(=O)Nc2ccc(C)cc2)nnc1-c1cnccn1,-31.8%
18,COCCCn1cc(C(=O)c2ccccc2OCC(=O)Nc2cccc(F)c2)cc(C#N)c1=O,-35.9%
19,CC(C)C(NC(=O)c1ccccc1Br)c1ccccc1 (stereo not drawn),11.2%
20,O=C(CSc1nnc(-c2ccncc2)n1Cc1ccco1)Nc1nc(-c2ccccc2)cs1,-57.4%
21,O=C(Cc1ccccc1)N1CCN(C(=O)c2ccc([N+](=O)[O-])cc2)CC1,-51%
